About 3,700 (7%) of roughly 53,000 sequences were called active.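 The calls were made as follows: active = gene knockdowns whose robust z-score for IL-1 alpha signal is at least 2 or at most -2, so actives lie on both sides; inactive = the rest.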 Only a selection was taken, and actives are over-represented in it overall.

The text below walks through data of PubChem BioAssay AID1508600 (Functional Genomics Laboratory (NCATS/FGL), 2020).

This assay can be described thus: Components of the Cytosolic LPS Sensing Pathway: Gene Identification via Genome-wide siRNA Screen.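 Also: robust z of the log signal after scaling to non-targeting control siRNA wells of the plate.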 The note with it: RAW264.7 macrophages, IL-1a HTRF, actives lie on both sides, screened at 100 nM (by protocol), cells primed 5 h with Pam3CSK4 first. An outline of the steps: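 RAW264.7; siRNA 100 nM final, RNAiMAX, 48h 37 degrees C; Pam3CSK4 5 h; LipidA + TransIT-TKO 24 h; IL-1a HTRF; CellTiter-Glo viability; robust z vs negative-control median.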
A general note: In TR-FRET formats the signal depends on donor and acceptor labels being close together.
On to CGGUAUGUUAUUUUGGUUGTT against Fam216a, for which the z-score is -0.236 (inactive).

With GCCCACGUUUUAAGUCUACTT against Ap1s3, the z-score was 3.69 (active).

In the case of GGAACGAAUUUUAGAUGCATT against Rbbp8, the z-score is 1.14 (inactive).

As for GGUUGUUGCGCAAAUUUAATT against Vmn2r7, the z-score is 1.43 (inactive).

As to GCUUGUGGAUUCGAUUUGGTT against Gtf3c5, the z-score was 0.485 (inactive).

For GGAUGUUAUUCAGUUUUCATT against BC051019, the z-score was 2.37 (active).

As for GGGCAGAAUGCCAGUGUACTT against Kif22, the z-score was -0.305 (inactive).

CCCAUCGAUCCAUCACAUUTT against Olfr63: the z-score was -1.47 (inactive).

For the sequence CCUGCUCUAUGGCAGAACGTT against Nkx2-4, the z-score was 0.992 (inactive).

In the case of CCAGCAUCUACUGUCUGACTT against Sstr1, the z-score was 4.2 (active).

In the case of GCAUUCGUUCGGCACGUGUTT against Bcl2l14, the z-score is -0.0672 (inactive).

GCGAAUCCACUUAAUUCGATT against Abhd4: the z-score is 1.35 (inactive).

For the sequence GGAAGCCCACUACAACAAUTT against Krt19, the z-score is -0.236 (inactive).

Take GGACAAGAAUAAGUACAACTT against Rpl5: the z-score was -0.918 (inactive).

GGUUUUAAAGCAAUGAGCATT against Olfr995: the z-score was -1.2 (inactive).

With GCACUCUGUUCAGCUAAAATT against Tafa3, the z-score is 2.16 (active).

Consider GGAAUCUACCACUUGGUUCTT against Chrdl2, for which the z-score is -0.936 (inactive).

In the case of GGAGUUUGUGAAUAAAUGUTT against Map2k2, the z-score is 0.177 (inactive).

On to CCGGUUACAAACUCAACUGTT against Syne3, for which the z-score is -0.285 (inactive).

Consider GCUUGUAGGUGGAUACAUGTT against Slc30a4, for which the z-score is -0.161 (inactive).

GGAUGAACCACCAUAUGUGTT against Olfr1188: the z-score is 4.69 (active).

On to CCAUUCUUAUUGUUGAGAATT against Nek9, for which the z-score was -0.793 (inactive).

Consider CGAAAUUGAUUCUAUCUGCTT against Katnal1, for which the z-score was -0.59 (inactive).

As to GGAAAUUCACACAGAUGAATT against Mtmr12, the z-score was -1.27 (inactive).

Consider GGAAGUAGAGAUCUCCUUATT against Btn1a1, for which the z-score is 0.96 (inactive).

On to GGAAAGAAGAAACAUUCCUTT against Socs5, for which the z-score was 0.495 (inactive).

As for CCAUCUUCAGCAGUGGAAATT against Rph3al, the z-score was -1 (inactive).

On to GGUCACAAACAGAUUAAUUTT against Ahcy, for which the z-score is -0.404 (inactive).

Turning to GCCACACCAAUAGAAGUGUTT against Csnk1g3, the z-score is -2.42 (active).

As to GGAGAAAAUUGUCAAGAAGTT against Ift122, the z-score is -0.824 (inactive).

GGCUUAGGUGUCCGAGAAATT against Wfdc2: the z-score is -1.01 (inactive).

With GGCAUAUAUACAUGCCUGCTT against Vmn1r215, the z-score is 0.833 (inactive).

For the sequence GGAGAUAACAGAUCUGUUUTT against Fam114a2, the z-score is -0.843 (inactive).

In the case of GGCCAUCAUAUCACCAUUUTT against Rcsd1, the z-score is 1.6 (inactive).

As to GGAAGGUUUGUUUUGUUUGTT against Slc24a3, the z-score was 0.0291 (inactive).

Regarding GGCAAAAGAACAAGAAACUTT against Orc1, the z-score is -2.09 (active).

In the case of GCCAAUAUUUGUUUUUGAGTT against Ranbp3l, the z-score is 0.0685 (inactive).

On to CCCUGUAAGGUUGAUUGUGTT against Oog3, for which the z-score is 0.535 (inactive).

With GGAAUUAUCUGAGCCUGUGTT against Fam193b, the z-score is -0.0725 (inactive).

On to GCAUCCCGACUACAAGUACTT against Sox21, for which the z-score was -2.06 (active).

Take GGCUGACAAGAGAUUUAAATT against 4930430F08Rik: the z-score is -0.703 (inactive).

On to GGUUGCUUGGAAUUAAAAGTT against Klhl1, for which the z-score was -1.58 (inactive).

CGUGGUGAACGAGAUUGAUTT against Kcnab1: the z-score is 1.21 (inactive).

As for CGGCGGUGUGUUGUUUUAGTT against Hmces, the z-score was 0.36 (inactive).

Turning to GGUUUUCCUGUUCAAUUCUTT against Olfr586, the z-score is 2.4 (active).

Regarding GGAAAAACUGUGCAAAUAATT against Krt75, the z-score was 1.26 (inactive).

Regarding CCUGGGAGCCUAUUAUUCUTT against Ndufb10, the z-score was -0.032 (inactive).

On to GGUCCAGGUCUGAAUCUAGTT against Tra2b, for which the z-score was 2.48 (active).

Turning to GGGCAAACCAGUUAGCAGATT against Atxn2, the z-score is 0.278 (inactive).

For the sequence CCACCAUUUACUGAGUUUATT against Scn2b, the z-score is -0.324 (inactive).

Take CGAAAGCAUUGCCUACUUUTT against Anks3: the z-score was 0.843 (inactive).

As to GGAGAUAACACCGUUACUUTT against Olfr769, the z-score is 0.766 (inactive).

As for GAUAUGUGUACACUUCUGCTT against Vmn1r218, the z-score was -2.08 (active).

For the sequence GGACUUCUCCUUUAAUAAUTT against Cox7a2l, the z-score is -0.494 (inactive).

Turning to GGACCUAAGCAGAAAACUGTT against Meis3, the z-score was 0.789 (inactive).

As for GGUGGGAAGAGGAAUACACTT against Iffo1, the z-score is 4.73 (active).

With GGUGGACUCAUUCUAAUACTT against Nudt1, the z-score is -1.06 (inactive).

As to CCCAAAAACGUGACAUCUUTT against Inppl1, the z-score is 0.901 (inactive).

As to CCUCGUGUUACUUUUACCCTT against Olfr13, the z-score is -1.51 (inactive).

With CGACGAACCUGAGUAUAUUTT against Canx, the z-score was -0.0578 (inactive).

On to GCAUCCCAGAUAUUGAGCATT against Arrdc1, for which the z-score was 2.52 (active).

On to GCCACGGGUAUAUCUAUAGTT against Tigd4, for which the z-score is -0.296 (inactive).

For the sequence GGAUGACCUUGAAAGCAGUTT against Usp29, the z-score is -0.677 (inactive).

Turning to CCUUCCAACUCUUCUCCUCTT against H2-T3, the z-score was 0.915 (inactive).

In the case of CGAAGUCGUGGCAAUGAUUTT against Nfu1, the z-score is 1.39 (inactive).

For CCUCUACUCAAGUUUACUUTT against Casq2, the z-score was 0.417 (inactive).

As for GCCUUACUGGGUUACUUGUTT against Cdkn2d, the z-score is 3.22 (active).

As for CCAUUGGAUCCAUUCCUAUTT against Plcd3, the z-score is -0.984 (inactive).

For GCAUUGUGCUGAUGUGCGGTT against Ap1ar, the z-score was 3.01 (active).

As to GCUGGUUUUGAACUGUACATT against Flt4, the z-score was 0.155 (inactive).

Turning to GGAAAUGUUUCUGUUCAUUTT against Nipsnap3b, the z-score was 0.295 (inactive).

As to GGUCUUGCAUGUCUCUGAGTT against Lrrc47, the z-score is -1.45 (inactive).

Consider GGUGUUCAAAAAGUUUAACTT against Zswim1, for which the z-score was 1.02 (inactive).

Regarding CCGGGAUGGAGAAUAAGCUTT against Fgfbp3, the z-score is -0.264 (inactive).

On to GCUGGGUGAUAAACAAUGUTT against Rhbg, for which the z-score was 3.42 (active).

GGCAAAGUGAGUAAGACAGTT against Habp2: the z-score is 0.0806 (inactive).

Turning to GCCUCUCAACAUGAAUUAATT against Gm9918, the z-score was 0.524 (inactive).

For the sequence GGGAAUUUUGGAAGAGUCUTT against F630003A18Rik, the z-score is -3.23 (active).

As for GCACUCAAGGUUUUACUGUTT against Satb1, the z-score was -0.356 (inactive).

For the sequence GCCCAAUCUACACAGACCATT against Slc7a13, the z-score was -0.939 (inactive).

Turning to GGAGCUCGAAAAAUUUCAATT against Igfl3, the z-score was 2.13 (active).

As to GCCAUCGUCUACCUAUGACTT against Olfr358, the z-score is -1.85 (inactive).

Turning to GGUUACGAAAAGCUGCCUUTT against Ints14, the z-score was -0.125 (inactive).

With GGUUUCCUUUAUCAAGAAGTT against Snrnp25, the z-score was -0.00388 (inactive).

GGACUUUGUCACCAUGACGTT against Pef1: the z-score is 0.105 (inactive).

CCCUCUGUGGUUAAAGACUTT against Tctex1d2: the z-score is -2.88 (active).

In the case of GCUGUGUUAGAAAGCAGGCTT against 4931406H21Rik, the z-score was 0.927 (inactive).

On to CGCAAGCCUGACAUACUGCTT against Etv3, for which the z-score is 0.382 (inactive).

With GGUUAUAGCUUCAAUAGCUTT against Bphl, the z-score is -0.61 (inactive).

For GCUCUAUGGAUCCUUGGAGTT against Zfp574, the z-score is 0.772 (inactive).

As to GGAGGCCAUCACACUUAGATT against 4933421I07Rik, the z-score was -2.27 (active).

With CCAAUACUACAUAAUGUCUTT against Abcc12, the z-score was -0.354 (inactive).

Regarding GCUCAUCGGAGAGUUCUAUTT against Ube2h, the z-score is 0.594 (inactive).

As for GCCAAACGAACAACAAAACTT against Chrm3, the z-score is -0.166 (inactive).

With GCCGGUGACUUUCUAAUUUTT against Yrdc, the z-score was -1.32 (inactive).

As to GCCUGCUUUGGAAAAAUCATT against Akr1c12, the z-score was 0.209 (inactive).

Regarding GGAUUUCCUUUUAAGACUUTT against Rab3il1, the z-score was -0.71 (inactive).

For GCAGGUUAAGUAGCUGACATT against Dync1li2, the z-score was -2.37 (active).

As for GCGGCGAUACUUCUACUUGTT against Grk2, the z-score is -0.584 (inactive).

For CGUAUUCUGGUAGUGAAGGTT against Olfr1384, the z-score is -2.3 (active).

Regarding GGUGGAGUGAUACGAAGAGTT against Radx, the z-score is 1.21 (inactive).

With GGAGAAGAAACGGAAAUGATT against Jagn1, the z-score was -1.98 (inactive).

Turning to “GGCAACUGUUGUAAAUCAATT against Veph1”, the z-score was -1.01 (inactive).

As for “GGACAAGGCUGCUACUUCATT against Pou6f2”, the z-score was 1.74 (inactive).

Consider GCUCGAACAUAGCAGCAAGTT against BC061195, for which the z-score was -2.11 (active).

Regarding GGGCAUGAAUGGUUACUUATT against Mllt6, the z-score was 1.24 (inactive).

As for GGGAGAUGAUUAGUUCAUUTT against Mad1l1, the z-score is 0.654 (inactive).

For GGACAAGAAGGCAAAUUAGTT against Arhgap9, the z-score was 0.366 (inactive).
